Data published in ChEMBL document CHEMBL1961873, “Compounds: GSK PKIS; Assays: Nanosyn kinase panel” (2012).

Columns and labels:
[1] = target: Platelet-derived growth factor receptor beta (Homo sapiens) (UniProt P09619); conditions: at 1 µM;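 further: each value is a mean percent inhibition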
[2] = target: Tyrosine-protein kinase FRK (Homo sapiens) (UniProt P42685); conditions: at 0.1 µM
[3] = target: Tyrosine-protein kinase FRK (Homo sapiens) (UniProt P42685); conditions: at 1 µM
[4] = target: Protein-tyrosine kinase 2-beta (Homo sapiens) (UniProt Q14289); conditions: at 0.1 µM
[5] = target: Protein-tyrosine kinase 2-beta (Homo sapiens) (UniProt Q14289); conditions: at 1 µM
[6] = target: Proto-oncogene tyrosine-protein kinase receptor Ret (Homo sapiens) (UniProt P07949); conditions: at 0.1 µM
[7] = target: Proto-oncogene tyrosine-protein kinase receptor Ret (Homo sapiens) (UniProt P07949); conditions: at 1 µM
[8] = tested on: Proto-oncogene tyrosine-protein kinase receptor Ret (Homo sapiens), P07949 [V804L]; conditions: at 0.1 µM
[9] = tested on: Proto-oncogene tyrosine-protein kinase receptor Ret (Homo sapiens), P07949 [V804L]; conditions: at 1 µM
[10] = tested on: Proto-oncogene tyrosine-protein kinase receptor Ret (Homo sapiens), P07949 [Y791F]; conditions: at 0.1 µM
Chain of Proto-oncogene tyrosine-protein kinase receptor Ret (Homo sapiens), P07949 [Y791F] (P07949 whole entry Y791F): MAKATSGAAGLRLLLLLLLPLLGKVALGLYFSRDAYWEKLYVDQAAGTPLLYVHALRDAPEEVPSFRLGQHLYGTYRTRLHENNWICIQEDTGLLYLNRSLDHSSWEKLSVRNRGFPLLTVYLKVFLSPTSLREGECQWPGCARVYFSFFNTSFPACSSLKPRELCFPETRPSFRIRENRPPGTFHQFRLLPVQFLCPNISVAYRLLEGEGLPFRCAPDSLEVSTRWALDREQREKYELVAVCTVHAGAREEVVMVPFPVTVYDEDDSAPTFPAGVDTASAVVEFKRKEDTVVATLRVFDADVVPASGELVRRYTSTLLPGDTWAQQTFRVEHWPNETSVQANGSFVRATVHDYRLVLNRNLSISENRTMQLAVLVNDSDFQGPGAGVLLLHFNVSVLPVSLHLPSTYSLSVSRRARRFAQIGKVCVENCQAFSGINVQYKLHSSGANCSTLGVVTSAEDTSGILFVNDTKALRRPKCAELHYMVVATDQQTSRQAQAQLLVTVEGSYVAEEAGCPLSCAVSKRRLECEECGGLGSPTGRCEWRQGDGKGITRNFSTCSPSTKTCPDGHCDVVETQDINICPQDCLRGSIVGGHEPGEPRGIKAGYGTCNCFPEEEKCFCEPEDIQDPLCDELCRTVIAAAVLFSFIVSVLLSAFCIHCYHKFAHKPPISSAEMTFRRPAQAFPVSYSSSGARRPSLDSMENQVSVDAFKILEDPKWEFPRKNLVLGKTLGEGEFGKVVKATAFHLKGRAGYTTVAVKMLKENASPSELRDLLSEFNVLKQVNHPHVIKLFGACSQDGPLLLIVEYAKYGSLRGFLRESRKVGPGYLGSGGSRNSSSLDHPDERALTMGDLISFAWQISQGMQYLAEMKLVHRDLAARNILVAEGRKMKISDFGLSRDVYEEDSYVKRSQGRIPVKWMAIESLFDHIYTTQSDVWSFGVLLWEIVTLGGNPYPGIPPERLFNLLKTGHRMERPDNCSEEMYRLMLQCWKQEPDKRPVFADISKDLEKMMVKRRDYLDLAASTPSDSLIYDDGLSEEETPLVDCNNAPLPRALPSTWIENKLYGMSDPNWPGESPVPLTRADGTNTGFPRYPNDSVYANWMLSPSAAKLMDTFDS

Chain of Platelet-derived growth factor receptor beta (Homo sapiens) (P09619 whole entry): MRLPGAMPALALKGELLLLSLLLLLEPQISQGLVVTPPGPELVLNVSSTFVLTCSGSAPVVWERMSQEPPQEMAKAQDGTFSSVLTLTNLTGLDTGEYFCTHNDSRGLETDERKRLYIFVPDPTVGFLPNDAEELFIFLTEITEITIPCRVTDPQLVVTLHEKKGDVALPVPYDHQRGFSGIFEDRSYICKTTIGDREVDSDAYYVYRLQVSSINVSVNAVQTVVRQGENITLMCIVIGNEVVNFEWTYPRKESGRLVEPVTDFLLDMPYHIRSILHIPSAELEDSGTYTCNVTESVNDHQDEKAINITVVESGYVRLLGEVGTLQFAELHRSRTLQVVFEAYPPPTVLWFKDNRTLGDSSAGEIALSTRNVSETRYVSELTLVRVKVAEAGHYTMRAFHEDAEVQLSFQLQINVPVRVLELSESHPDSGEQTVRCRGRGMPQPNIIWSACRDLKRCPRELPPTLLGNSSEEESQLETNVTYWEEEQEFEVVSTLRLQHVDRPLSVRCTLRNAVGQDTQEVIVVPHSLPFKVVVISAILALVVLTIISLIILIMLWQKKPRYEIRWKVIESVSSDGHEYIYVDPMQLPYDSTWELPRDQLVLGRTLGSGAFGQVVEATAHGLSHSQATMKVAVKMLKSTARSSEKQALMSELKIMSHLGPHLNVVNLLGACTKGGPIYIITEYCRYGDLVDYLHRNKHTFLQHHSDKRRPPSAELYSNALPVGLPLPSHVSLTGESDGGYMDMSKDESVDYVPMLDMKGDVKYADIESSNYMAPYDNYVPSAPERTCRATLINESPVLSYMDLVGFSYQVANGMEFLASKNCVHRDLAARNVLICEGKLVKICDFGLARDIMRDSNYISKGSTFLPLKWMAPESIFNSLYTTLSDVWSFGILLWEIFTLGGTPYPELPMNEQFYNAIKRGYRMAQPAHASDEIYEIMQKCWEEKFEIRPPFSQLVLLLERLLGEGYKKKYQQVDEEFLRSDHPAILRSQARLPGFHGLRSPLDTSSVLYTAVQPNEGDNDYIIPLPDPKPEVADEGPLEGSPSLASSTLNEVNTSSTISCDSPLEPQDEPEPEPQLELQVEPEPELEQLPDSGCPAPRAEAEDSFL
Chain of Proto-oncogene tyrosine-protein kinase receptor Ret (Homo sapiens) (P07949 whole entry): as the sequence (P07949 whole entry Y791F) above, with F791Y counted along it
Chain of Tyrosine-protein kinase FRK (Homo sapiens) (P42685 whole entry): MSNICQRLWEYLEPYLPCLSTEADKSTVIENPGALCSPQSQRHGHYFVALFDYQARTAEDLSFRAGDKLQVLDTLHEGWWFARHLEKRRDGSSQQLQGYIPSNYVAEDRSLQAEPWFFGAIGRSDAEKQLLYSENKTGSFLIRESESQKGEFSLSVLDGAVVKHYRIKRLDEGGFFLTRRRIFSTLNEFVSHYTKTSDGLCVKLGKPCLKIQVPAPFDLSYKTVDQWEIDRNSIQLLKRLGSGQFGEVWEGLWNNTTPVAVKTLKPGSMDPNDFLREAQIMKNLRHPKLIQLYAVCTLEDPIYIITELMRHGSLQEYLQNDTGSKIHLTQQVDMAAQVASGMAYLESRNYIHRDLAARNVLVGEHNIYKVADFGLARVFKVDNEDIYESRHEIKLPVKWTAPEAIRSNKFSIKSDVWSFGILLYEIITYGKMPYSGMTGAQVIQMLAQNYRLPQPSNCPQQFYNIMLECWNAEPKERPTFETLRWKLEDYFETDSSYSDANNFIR
Chain of Protein-tyrosine kinase 2-beta (Homo sapiens) (Q14289 whole entry, looked up): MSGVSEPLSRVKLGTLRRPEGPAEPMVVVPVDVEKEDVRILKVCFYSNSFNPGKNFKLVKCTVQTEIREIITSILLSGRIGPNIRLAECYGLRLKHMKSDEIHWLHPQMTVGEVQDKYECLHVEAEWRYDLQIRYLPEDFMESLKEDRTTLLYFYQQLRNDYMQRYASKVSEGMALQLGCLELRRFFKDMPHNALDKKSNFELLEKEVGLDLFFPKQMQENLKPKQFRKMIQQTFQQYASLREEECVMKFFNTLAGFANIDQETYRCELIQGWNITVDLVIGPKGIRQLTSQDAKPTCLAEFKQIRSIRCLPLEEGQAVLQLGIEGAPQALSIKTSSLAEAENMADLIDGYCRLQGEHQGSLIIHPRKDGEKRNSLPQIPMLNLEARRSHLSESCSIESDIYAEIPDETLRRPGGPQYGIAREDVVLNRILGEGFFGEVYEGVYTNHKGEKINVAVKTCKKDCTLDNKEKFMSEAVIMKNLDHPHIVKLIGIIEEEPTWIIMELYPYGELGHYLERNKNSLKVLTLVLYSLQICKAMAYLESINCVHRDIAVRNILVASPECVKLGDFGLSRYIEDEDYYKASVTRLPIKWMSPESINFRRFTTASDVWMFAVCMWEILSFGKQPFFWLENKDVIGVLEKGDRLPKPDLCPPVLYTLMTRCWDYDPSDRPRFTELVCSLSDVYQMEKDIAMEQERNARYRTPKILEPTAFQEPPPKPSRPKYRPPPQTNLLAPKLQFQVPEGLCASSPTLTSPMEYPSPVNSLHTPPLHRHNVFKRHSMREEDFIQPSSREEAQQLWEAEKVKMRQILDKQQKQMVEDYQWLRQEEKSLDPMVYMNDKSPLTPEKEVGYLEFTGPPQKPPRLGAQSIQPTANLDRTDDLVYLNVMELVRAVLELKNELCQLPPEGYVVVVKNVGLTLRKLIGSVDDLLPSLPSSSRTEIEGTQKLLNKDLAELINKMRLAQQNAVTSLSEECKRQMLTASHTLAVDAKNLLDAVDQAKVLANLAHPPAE
Chain of Proto-oncogene tyrosine-protein kinase receptor Ret (Homo sapiens), P07949 [V804L] (P07949 whole entry V804L): as the sequence (P07949 whole entry Y791F) above, with F791Y, V804L counted along it

SMILES	inhibition [1] [%]	inhibition [2] [%]	inhibition [3] [%]	inhibition [4] [%]	inhibition [5] [%]	inhibition [6] [%]	inhibition [7] [%]	inhibition [8] [%]	inhibition [9] [%]	inhibition [10] [%]
COc1cc(/C=N/Nc2ncnc3[nH]ncc23)ccc1O	67	2.72	3.55	11.4	29.7	59	83.4	17.8	68.6	56.7
Fc1ccc(-c2nn3ncccc3c2-c2ccnc(Nc3ccc4c(c3)OCCO4)n2)cc1	69.7	5.64	25.4	16.4	44	23.5	64.9	4.29	4.6	30.8
CCCN1CCC(c2ccc(Nc3nc(Nc4cc(F)ccc4C(N)=O)c4cc[nH]c4n3)c(OC)c2)CC1	54.5	4.23	19.3	94.9	96.8	9.07	28.1	9.84	51.4	10
CCn1c(-c2nonc2N)nc2c(C#CC(C)(C)O)nc(OC[C@H](N)c3ccccc3)cc21	57.2	-0.38	2.68	1.28	9.96	6.89	38	1.38	6.67	18.6
CCN(CC)S(=O)(=O)c1ccc(OC)c(Nc2ncc(-c3ccccc3)o2)c1	63.8	1.39	9.88	-0.93	16.5	9.2	36.2	3.84	21.3	5.14
Cc1ccc2c(-c3ccnc(Nc4ccccc4)n3)c(-c3ccc(F)cc3)nn2n1	68.1	3.09	14.2	15.2	47.5	14.8	46.6	1.27	0.44	14.7
Nc1ncc(-c2cccc(S(N)(=O)=O)c2)c2scc(-c3ccc(F)c(Cl)c3)c12	53.4	2.22	14.2	2.23	20.8	11.8	49	5.58	7.48	12.4
NS(=O)(=O)c1ccc(Nc2ncc(-c3ccccc3)o2)cc1	46.6	1.2	1.36	10.6	19.8	3.66	7.66	3.57	10	0.77
CS(=O)(=O)CCNCc1ccc(-c2ccc3ncnc(Nc4ccc(OCc5ccccc5)c(C(F)(F)F)c4)c3c2)o1	2	3.35	2.29	8.29	7.02	5.03	2.3	3.65	4.42	6.07
CC(=O)Nc1cccc(C#Cc2cncnc2Nc2ccc(OCc3cccc(F)c3)c(Cl)c2)c1	6.94	0.81	2.51	-2.17	4.14	6.84	11	5.7	9.51	13.3
Cc1cccc2c1NC(=O)/C2=N\Nc1ccc(S(N)(=O)=O)cc1	10.2	1.71	0.62	3.22	9.89	1.83	5.76	3.14	7.11	2.74
c1cc(-c2cnn3nc(N4CCOCC4)ccc23)nc(NC2CC2)n1	51.7	1.71	1.99	15.8	15.4	5.62	15.6	3.15	8.37	6.04
O=C(O[C@H]1CN[C@H](C#Cc2cc3ncnc(Nc4ccc(Cc5ccccc5)cc4)c3s2)C1)N1CCOCC1	0.85	1.3	1.99	0.11	-6.94	3.39	5.06	1.75	2.21	1.94
N#Cc1c(NC(=O)c2ccc(F)cc2)sc2c1CCCC2	5.64	0.6	1.01	1	1.23	0.59	-0.03	1.83	2.29	1.07
CC1=C(C(=O)Nc2cc(Cl)c3[nH]ncc3c2)C(c2ccc(C(F)(F)F)cc2)CC(=O)N1 (stereo not given)	3.69	3.64	7.85	5.71	9.35	4.22	15.2	4.98	33.3	2.42
CCN1CCC(CC(=O)Nc2n[nH]c3nnc(-c4cccc(F)c4F)cc23)CC1	5.87	0.59	-2.06	2.01	2.8	3.04	1.36	3.31	3.73	4.22
COc1ccc2c(-c3ccnc(Nc4cccc(OC(F)(F)F)c4)n3)cnn2n1	32.6	1.94	1.99	14.4	59.9	3.2	8.79	3.12	12.5	1.41

SMILES	inhibition [1] [%]	inhibition [2] [%]	inhibition [3] [%]	inhibition [4] [%]	inhibition [5] [%]	inhibition [6] [%]	inhibition [7] [%]	inhibition [8] [%]	inhibition [9] [%]	inhibition [10] [%]
CCOc1ccc2c(-c3ccnc(Nc4cccc(C(F)(F)F)c4)n3)cnn2n1	20.5	2.02	0.63	-2	3.33	0.9	5.18	5.38	6.22	7.78
CCn1c(-c2nonc2N)nc2c(C#CC(C)(C)O)ncc(OC3CCNCC3)c21	41.1	0.94	2.25	6.98	45.3	4.43	10.3	1.1	4.05	1.51
COc1ccc(-c2nn3ncccc3c2-c2ccnc(Nc3ccc4c(c3)OCCO4)n2)cc1	20.6	0.87	3.44	-3.39	10.2	8.94	47.3	3.01	3.4	11.7
COc1cc2ncn(-c3cc(OCc4ccccc4C(F)(F)F)c(C(=O)N(C)C)s3)c2cc1OC	34.4	0.68	-0.25	-0.29	-5.44	3.06	22.1	0.43	7.17	1.87
CN1CCC(n2cnc(-c3ccc(F)cc3)c2-c2ccnc(N)n2)CC1	29.6	0.15	1.13	-2.24	6.37	5.6	18.7	1.63	13.3	4.75
COc1ccc(-c2oc3ncnc(N)c3c2-c2ccc(NC(=O)Nc3cc(C(F)(F)F)ccc3F)cc2)cc1	80.4	11.5	65	18.8	91	89	93.6	69.5	87.8	74.4
COc1ccc(-c2cc3c(N)ncnc3o2)cc1	11.2	0.49	0.16	-4.88	8.21	-1.19	0.94	0.48	2.98	2.13
CNC(=O)c1cncc(/C=C/c2ccccc2Cl)c1	20	0.04	0.05	-1.7	-0.21	4.56	7.64	0.9	10	0.47
COC(=O)Nc1nc2ccc(S(=O)(=O)c3ccc(NC(=O)Nc4cc(C(F)(F)F)ccc4F)cc3)cc2[nH]1	4.49	2.02	0.33	2.8	6.27	5.15	5.22	5.11	2.64	5.5
COc1cc(Nc2nccc(Nc3ccc4c(C)n[nH]c4c3)n2)cc(OC)c1OC	87.5	1.94	11.5	25.2	84.3	51.1	84	25.3	68.7	57.5
c1ccc(-c2nc3n(c2-c2ccc4c(c2)OCO4)CCC3)nc1	4.62	0.91	0.2	5.1	6.96	2.81	4.44	1.37	1.16	2.63
Nc1nc(-c2ccc(F)cc2)c(-c2ccc3ncccc3n2)s1	42.9	2.59	2.66	10	14.3	8.56	14.8	4.68	7.83	7.45
COc1cc(N2CCN(C(C)C)CC2)ccc1Nc1nc(Nc2ccc(F)cc2C(N)=O)c2cc[nH]c2n1	26.9	2.93	12.7	95.5	97.8	-3.34	9.44	8.15	43.8	4.48
O=C(Nc1n[nH]c2cc(-c3ccc(F)cc3)ccc12)C1CC1	7.77	1.74	2.21	9.12	9.39	2.79	3.73	2.36	3.06	4.2
CCn1cc(-c2ccnc3[nH]ccc23)c(-c2cccc(NC(=O)Nc3ccc(OCc4ccccc4)cc3)c2)n1	3.09	1.32	1.39	3.44	3.88	0.08	0.88	0.99	0.01	2.29
CNC(=O)c1cccc(C#Cc2cncnc2Nc2ccc(OCc3cccc(F)c3)c(Cl)c2)c1	14.1	-0.32	-0.09	-0.72	5.17	1.18	11.6	2.44	12.6	0.02
